# Reference: the supplement of paper PMC8728848
# Shown is part of a subset that was picked to be rich in the strongest signals.
# Tests used:
# Experiment in all cases: glycan array binding signal (z-score within array); higher = stronger binding
# Settings in all cases: glycan notation: IUPAC condensed, linker removed
# [1] = biological target: Fuc(a1-2)Gal(b1-4)GlcNAc6S
# In short: (§1)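 The binding signal is a Z-score computed within each array. Data were drawn from 3228 arrays in the Consortium for Functional Glycomics database, restricted to those with a known protein sequence. Scores were averaged over arrays of the same protein sequence at different concentrations or buffers, and over linkers, and negative values can be taken as non-binding.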
# [2] = biological target: Fuc(a1-2)Gal(b1-4)[Fuc(a1-3)]GlcNAc
# In short: as §1
# Fuc(a1-2)[Gal(a1-3)]Gal = biological target: Fuc(a1-2)[Gal(a1-3)]Gal
# In short: as §1
# [3] = biological target: Fuc(a1-2)[Gal(a1-3)]Gal(b1-3)GlcNAc
# In short: as §1
# [4] = biological target: Fuc(a1-2)[Gal(a1-3)]Gal(b1-4)[Fuc(a1-3)]GlcNAc
# In short: as §1
# [5] = biological target: Fuc(a1-2)[GalNAc(a1-3)]Gal(b1-4)[Fuc(a1-3)]GlcNAc
# In short: as §1
# [6] = biological target: Fuc(a1-3)[Gal3S(b1-4)]Glc6S
# In short: as §1
# [7] = biological target: Fuc(a1-3)[Gal3S(b1-4)]GlcNAc6S
# In short: as §1
# Gal(a1-6)Glc = biological target: Gal(a1-6)Glc
# In short: as §1
# [8] = biological target: Gal(b1-4)GlcNAc(b1-2)Man(a1-3)[Gal(b1-4)GlcNAc(b1-2)Man(a1-6)]Man(b1-4)GlcNAc(b1-4)GlcNAc
# In short: as §1
# GalNAc(b1-4)GlcNAc = biological target: GalNAc(b1-4)GlcNAc
# In short: as §1
# [9] = biological target: GlcNAc(b1-2)Man(a1-3)[GlcNAc(b1-2)Man(a1-6)]Man(b1-4)GlcNAc(b1-4)GlcNAc
# In short: as §1
# [10] = biological target: GlcNAc(b1-3)Gal(b1-3)GalNAc
# In short: as §1
# GlcNAc(b1-3)Gal(b1-4)Glc = biological target: GlcNAc(b1-3)Gal(b1-4)Glc
# In short: as §1
# [11] = biological target: Neu5Ac(a2-3)Gal(b1-3)GlcNAc(b1-3)Gal(b1-3)GlcNAc
# In short: as §1
# [12] = biological target: Neu5Ac(a2-3)Gal(b1-4)[Fuc(a1-3)]GlcNAc(b1-3)Gal
# In short: as §1
# [13] = biological target: Neu5Ac(a2-3)Gal(b1-4)[Fuc(a1-3)]GlcNAc(b1-3)Gal(b1-4)GlcNAc
# In short: as §1
# Neu5Ac(b2-6)GalNAc = biological target: Neu5Ac(b2-6)GalNAc
# In short: as §1
# [14] = biological target: Neu5Ac9Ac(a2-6)Gal(b1-4)GlcNAc
# In short: as §1
# [15] = biological target: Neu5Gc(a2-6)Gal(b1-4)GlcNAc
# In short: as §1
binder,measurement,setting,value
CD23 (Homo sapiens) (protein) MELQVSSGFVCNTCPEKWINFQRKCYYFGKGTKQWVHARYACDDMEGQLVSIHSPEEQDFLTKHASHTGSWIGLRNLDLKGEFIWVDGSHVDYSNWAPGEPTSRSQGEDCVMMRGSGRWNDAFCDRKLGAWVCDRLATCTPPASEGSAESMGPDSRPDPDGRLPTPSAPLHS,glycan array binding signal (z-score),[1],-0.186
same,glycan array binding signal (z-score),[2],0.228
same,glycan array binding signal (z-score),Fuc(a1-2)[Gal(a1-3)]Gal,-0.374
same,glycan array binding signal (z-score),[3],-0.086
same,glycan array binding signal (z-score),[4],0.988
same,glycan array binding signal (z-score),[5],0.752
same,glycan array binding signal (z-score),[6],2.25
same,glycan array binding signal (z-score),[7],0.491
same,glycan array binding signal (z-score),Gal(a1-6)Glc,0.204
same,glycan array binding signal (z-score),[8],-0.225
same,glycan array binding signal (z-score),GalNAc(b1-4)GlcNAc,-0.48
same,glycan array binding signal (z-score),[9],-0.157
same,glycan array binding signal (z-score),[10],1.43
same,glycan array binding signal (z-score),GlcNAc(b1-3)Gal(b1-4)Glc,-0.494
same,glycan array binding signal (z-score),[11],-0.189
same,glycan array binding signal (z-score),[12],-0.435
same,glycan array binding signal (z-score),[13],1.15
same,glycan array binding signal (z-score),Neu5Ac(b2-6)GalNAc,-0.582
same,glycan array binding signal (z-score),[14],1.43
same,glycan array binding signal (z-score),[15],-0.645
